These results are taken from PubChem BioAssay (EPA / NIEHS).

As usually defined, the AC50 is the concentration giving half of the maximal activity seen.

A short description of test [1]: ATG_M_19_CIS: Attagene CIS-FACTORIAL HepG2 Assay for M19 Transcription Factor (Internal Marker) (AID 2282939; active = hit-call score of the fitted dose curve at least 0.9, where 1 is the maximum; inactive = score below 0.9). Particulars: HepG2 Attagene CIS-FACTORIAL M19 internal marker reporter; actives raise or lower the signal. A digest of the protocol:
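Signals come from fluorescence of labelled reporter-specific PCR fragments resolved by capillary electrophoresis, following 24 h treatment of HepG2 cells transfected with cis-promoter reporter units; activity was fitted in both directions relative to DMSO.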

Test [2] is described as follows: ATG_GRE_CIS: Attagene CIS-FACTORIAL HepG2 Assay for human Glucocorticoid Response Elements (GRE) (AID 2282947; active = hit-call score of the fitted dose curve at least 0.9, where 1 is the maximum; inactive = score below 0.9). Particulars: HepG2 GRE cis-reporter, Attagene multiplex mRNA; actives raise or lower the signal. A digest of the protocol:
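Following 24 h chemical exposure of transiently transfected HepG2 cells, total RNA was reverse-transcribed and reporter cDNA amplified, fluorescently labelled and sized by capillary electrophoresis. Signal gain or loss was fitted relative to DMSO vehicle.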

A short description of test [3]: ATG_MRE_CIS: Attagene CIS-FACTORIAL HepG2 Assay for human Metal Responsive Element (MRE) (AID 2282954; active = hit-call score of the fitted dose curve at least 0.9, where 1 is the maximum; inactive = score below 0.9). Particulars: HepG2 MRE cis-reporter transcription, Attagene multiplex; actives raise or lower the signal. An outline of the steps: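 Step one: transfect HepG2 with cis-regulated reporter units. Step two: dose 24 h. Step three: isolate RNA, RT-PCR, 6-FAM label, HpaI digest, capillary electrophoresis. Fit bidirectionally to DMSO.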

Test [4] in a line: ATG_PBREM_CIS: Attagene CIS-FACTORIAL HepG2 Assay for human Phenobarbital-responsive Enhancer Module (PBREM) (AID 2282955; active = hit-call score of the fitted dose curve at least 0.9, where 1 is the maximum; inactive = score below 0.9). As to conditions: HepG2 PBREM cis-reporter, Attagene multiplexed transcription; actives raise or lower the signal. A digest of the protocol:
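After a 24 h incubation with test chemical, transfected HepG2 cells yield total RNA; reporter-specific RT-PCR products are fluorescently labelled, HpaI-digested and resolved by capillary electrophoresis against ROX size standards.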

The nature of test [5]: ATG_TGFb_CIS: Attagene CIS-FACTORIAL HepG2 Assay for human Transforming Growth Factor (TGF) (AID 2282967; active = hit-call score of the fitted dose curve at least 0.9, where 1 is the maximum; inactive = score below 0.9). As to conditions: HepG2 Attagene CIS TGFb reporter, mRNA transcription; actives raise or lower the signal. An outline of the steps:
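Bidirectional fitting relative to DMSO gave the endpoint. Underlying data: reporter mRNA from HepG2 cells carrying transiently transfected cis-regulated reporter constructs, harvested 24 h after dosing and analyzed by RT-PCR and capillary electrophoresis.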

Test [6] addresses X-box-binding protein 1 (Homo sapiens) (UniProt P17861). In words: ATG_Xbp1_CIS: Attagene CIS-FACTORIAL HepG2 Assay for human X-box Binding Protein 1 (XBP1) (AID 2282972; active = hit-call score of the fitted dose curve at least 0.9, where 1 is the maximum; inactive = score below 0.9). As to conditions: HepG2 XBP1 cis-element reporter, Attagene multiplex; actives raise or lower the signal. A digest of the protocol: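 Fluorescence-labelled cDNA fragments from reporter transcripts, separated by capillary electrophoresis, give the signal. Source: HepG2 cells transfected with promoter-driven reporter units, harvested 24 h post-dose. DMSO served as reference for bidirectional curve fitting.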

Test [7] concerns the target Hepatocyte nuclear factor 4-alpha (Homo sapiens) (UniProt P41235). In words: ATG_HNF4a_TRANS: Attagene TRANS-FACTORIAL HepG2 Assay for human Hepatocyte Nuclear Factor 4 alpha (HNF4a) (AID 2282982). As to conditions: HepG2 HNF4a transactivation reporter, mRNA readout. A digest of the protocol:
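Cells used were human HepG2, transiently carrying GAL4-UAS reporter units read out against exogenous NR-GAL4 chimeras. Reporter transcript levels after 24 h dosing were quantified by fluorescent RT-PCR and capillary electrophoresis.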

Test [8] is described as follows: ATG_M_06_TRANS: Attagene TRANS-FACTORIAL HepG2 Assay for M06 Transcription Factor (Internal Marker) (AID 2282983). Particulars: HepG2 Attagene TRANS M06 internal marker reporter. A digest of the protocol:
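Measured by capillary electrophoresis of fluorescently labelled RT-PCR products, this endpoint reflects reporter mRNA in HepG2 cells harbouring exogenous NR-GAL4 reporter constructs after 24 h exposure, with DMSO as baseline.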

Test [9] is described as follows: ATG_M_32_TRANS: Attagene TRANS-FACTORIAL HepG2 Assay for M32 Transcription Factor (Internal Marker) (AID 2282984).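 Note: transcript level of a background control reporter unit measured by RT-PCR and capillary electrophoresis.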 As to conditions: HepG2 Attagene TRANS M32 internal marker reporter. An outline of the steps: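 Human hepatoma HepG2, transient MRTU transfection, 24 h treatment. RNA → RT-PCR → fluorescent primer extension → HpaI digest (2 h, 37 C) → CE. Positive-direction fit vs DMSO.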

Test [10] is described as follows: ATG_NF_kB_CIS: Attagene CIS-FACTORIAL HepG2 Assay for human Nuclear Factor Kappa B (NF-kB) (AID 2282991; active = hit-call score of the fitted dose curve at least 0.9, where 1 is the maximum; inactive = score below 0.9). As to conditions: HepG2 Attagene cis-factorial NF-kB reporter mRNA; actives raise or lower the signal. A digest of the protocol: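 HepG2, transient multi-reporter transfection, cis promoter elements (endogenous TFs). 24 h exposure. Total RNA → RT → PCR → 6-FAM label → HpaI → CE. Gain/loss vs DMSO.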

Test [11] concerns the target Retinoic acid receptor RXR-alpha (Homo sapiens) (UniProt P19793). In words: ATG_RXRa_TRANS: Attagene TRANS-FACTORIAL HepG2 Assay for human Retinoid X Receptor alpha (RXRa) (AID 2283012). An outline of the steps: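 HepG2 cells transiently transfected with GAL4-UAS reporter units and chimeric RXRa-Gal4 protein, treated 24 h. Reporter mRNA measured by RT-PCR, fluorescent labelling, HpaI digestion and capillary electrophoresis. Induction fitted against DMSO.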

The target of test [12] is human Retinoid X Receptor beta (RXRb), RXRB (gene 6257) (UniProt P28702). As to the kind of experiment: ATG_RXRb_TRANS: Attagene TRANS-FACTORIAL HepG2 Assay for human Retinoid X Receptor beta (RXRb) (AID 2283013). A digest of the protocol: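 HepG2 cells were transiently transfected with multiplexed GAL4-UAS reporters and a chimeric RXRb-Gal4 construct, then exposed for 24 h. Reporter mRNA was quantified by RT-PCR, FAM labeling, HpaI digestion and capillary electrophoresis; gain of signal was scored against DMSO.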
human Retinoid X Receptor beta (RXRb), RXRB (gene 6257), sequence (P28702 whole entry, looked up, the tested form may be a part): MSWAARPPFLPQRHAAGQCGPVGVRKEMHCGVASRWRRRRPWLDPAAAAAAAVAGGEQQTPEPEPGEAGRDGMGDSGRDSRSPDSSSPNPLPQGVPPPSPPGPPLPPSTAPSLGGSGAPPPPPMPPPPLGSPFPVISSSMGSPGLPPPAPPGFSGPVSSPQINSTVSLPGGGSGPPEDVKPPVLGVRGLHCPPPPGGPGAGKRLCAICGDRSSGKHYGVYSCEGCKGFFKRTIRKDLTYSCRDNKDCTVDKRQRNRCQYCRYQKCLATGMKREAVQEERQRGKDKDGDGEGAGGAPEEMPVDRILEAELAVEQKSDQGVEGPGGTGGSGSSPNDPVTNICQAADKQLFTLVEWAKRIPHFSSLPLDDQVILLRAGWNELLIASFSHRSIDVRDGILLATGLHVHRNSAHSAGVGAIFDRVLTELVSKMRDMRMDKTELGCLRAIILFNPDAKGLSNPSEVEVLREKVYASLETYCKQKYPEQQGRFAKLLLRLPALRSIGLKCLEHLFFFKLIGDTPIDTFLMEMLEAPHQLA

The nature of test [13]: TOX21_p53_BLA_p2_viability: Viability Assessment in the Tox21 HCT-116 p53 Agonism Beta-lactamase Assay, Phase 2 (AID 2283591).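 Note: actives lower the ATP signal meaning cytotoxicity.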 A digest of the protocol: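 HCT-116 p53-bla cells (4000/well) rested 5 h at 37C, then received compounds in DMSO (217-fold dilution) for 16 h at 37C, 5% CO2. After the CCF4 read, CellTiter-Glo was added; ATP luminescence was read after 30 min at room temperature.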

For test [14], the target named is Cellular tumor antigen p53 (Homo sapiens) (UniProt P04637). In words: TOX21_p53_BLA_p2_ratio: Tox21 HCT-116 p53 Agonism Beta-lactamase Assay, Ratio, Phase 2 (AID 2283592). An outline of the steps:
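An inducible beta-lactamase reporter in HCT116 cells signals p53 pathway activation. After 16 h chemical exposure at 37C, cells load CCF4-AM substrate for 2 h at room temperature; activity is the cleaved/uncleaved emission ratio relative to DMSO.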

Test [15] has the same target. In words: TOX21_p53_BLA_p3_ratio: Tox21 HCT-116 p53 Agonism Beta-lactamase Assay, Ratio, Phase 3 (AID 2283596). A digest of the protocol: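 HCT116 p53-bla cells (4000/well) given compound in DMSO (217-fold dilution) after 5 h, incubated 16 h at 37C. CCF4-AM substrate 2 h at room temperature; 460/530 nm emission ratio, gain fitted against DMSO.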
The nature of test [16]: TOX21_p53_BLA_p5_viability: Viability Assessment in the Tox21 HCT-116 p53 Agonism Beta-lactamase Assay, Phase 5 (AID 2283600). An outline of the steps: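 Counter-readout for cytotoxicity: ATP-dependent luminescence from CellTiter-Glo, read in the beta-lactamase wells after 30 min at RT, following a 16 h compound exposure at 37C.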
For test [17], the target named is Cellular tumor antigen p53 (Homo sapiens) (UniProt P04637). As to the kind of experiment: TOX21_p53_BLA_p4_ratio: Tox21 HCT-116 p53 Agonism Beta-lactamase Assay, Ratio, Phase 4 (AID 2283601). An outline of the steps:
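HCT116 cells carrying an inducible beta-lactamase reporter were plated at 4000 cells/well, rested 5 h, then exposed to compounds in DMSO (217-fold dilution) for 16 h at 37C. CCF4-AM substrate was loaded 2 h at room temperature; 460/530 nm emission ratio scored gain-of-signal versus DMSO.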

Test [18] addresses Retinoic acid receptor alpha (Homo sapiens) (UniProt P10276). In words: ATG_DR5_RAR_CIS: Attagene CIS-FACTORIAL HepG2 Assay for human Retinoic Acid Receptor Alpha (RARE), DR5 submotif (AID 2282934; active = hit-call score of the fitted dose curve at least 0.9, where 1 is the maximum; inactive = score below 0.9). As to conditions: HepG2 Attagene cis-factorial RARE DR5 reporter, mRNA; actives raise or lower the signal. A digest of the protocol:
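HepG2 cells transiently transfected with multiplexed reporter units under cis (DR5 RARE) promoters, so endogenous transcription factor activity is measured. After 24 h compound exposure, reporter mRNA is quantified by RT-PCR with fluorescent labelling and capillary electrophoresis; bidirectional fitting versus DMSO.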

For test [19], the target named is Hepatocyte nuclear factor 6 (Homo sapiens) (UniProt Q9UBC0). As to the kind of experiment: ATG_HNF6_CIS: Attagene CIS-FACTORIAL HepG2 Assay for human Hepatocyte Nuclear Factor 6 (HNF6) (AID 2282952; active = hit-call score of the fitted dose curve at least 0.9, where 1 is the maximum; inactive = score below 0.9). Particulars: HepG2 Attagene cis-factorial HNF6 reporter transcription; actives raise or lower the signal. A digest of the protocol:
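Reporter mRNA induction or loss in HepG2 after 24 h exposure; transient cis-MRTU transfection; fragments quantified by capillary electrophoresis; bidirectional analysis, DMSO as negative control.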

The target in test [20] is Cellular tumor antigen p53 (Homo sapiens) (UniProt P04637). In words: TOX21_p53_BLA_p5_ratio: Tox21 HCT-116 p53 Agonism Beta-lactamase Assay, Ratio, Phase 5 (AID 2283599). An outline of the steps:
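HCT-116 cells carrying a p53-inducible beta-lactamase reporter were seeded at 4000 cells/well and dosed after 5 h with compound in DMSO (217-fold dilution). After 16 h at 37C, CCF4-AM substrate was added for 2 h, and the 460/530 nm emission ratio was scored as gain-of-signal versus DMSO.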

Inconclusive results are not listed. Some structures have more than one record in an assay (separate samples or runs), and their calls can disagree. The source made the active and inactive calls. Rule for the calls, unless noted: active = hit-call score of the fitted dose curve at least 0.9, where 1 is the maximum; inconclusive = response in the unintended direction; inactive = score below 0.9.

Retinoic acid receptor alpha (Homo sapiens), sequence (P10276 whole entry, looked up): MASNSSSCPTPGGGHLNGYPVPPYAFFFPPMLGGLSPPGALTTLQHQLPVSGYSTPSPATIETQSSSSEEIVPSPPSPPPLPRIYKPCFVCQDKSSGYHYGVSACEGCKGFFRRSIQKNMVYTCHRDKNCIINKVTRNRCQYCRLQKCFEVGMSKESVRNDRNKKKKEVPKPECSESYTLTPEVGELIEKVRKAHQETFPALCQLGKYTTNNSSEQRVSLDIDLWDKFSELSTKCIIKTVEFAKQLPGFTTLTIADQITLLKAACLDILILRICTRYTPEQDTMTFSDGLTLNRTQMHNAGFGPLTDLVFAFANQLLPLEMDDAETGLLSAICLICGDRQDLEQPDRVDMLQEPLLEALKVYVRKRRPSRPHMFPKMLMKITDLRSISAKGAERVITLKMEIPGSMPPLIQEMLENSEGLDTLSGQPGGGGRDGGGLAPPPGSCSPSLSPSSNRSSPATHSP
X-box-binding protein 1 (Homo sapiens), sequence (P17861 whole entry, looked up, the tested form may be a part): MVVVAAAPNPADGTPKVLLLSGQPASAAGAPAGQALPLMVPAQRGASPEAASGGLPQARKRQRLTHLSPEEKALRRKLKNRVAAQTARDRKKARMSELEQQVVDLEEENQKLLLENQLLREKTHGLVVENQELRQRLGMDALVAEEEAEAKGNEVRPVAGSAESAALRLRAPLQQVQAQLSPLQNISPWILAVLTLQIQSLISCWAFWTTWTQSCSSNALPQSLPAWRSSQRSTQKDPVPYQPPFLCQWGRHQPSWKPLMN
Retinoic acid receptor RXR-alpha (Homo sapiens), sequence (P19793 whole entry, looked up, the tested form may be a part): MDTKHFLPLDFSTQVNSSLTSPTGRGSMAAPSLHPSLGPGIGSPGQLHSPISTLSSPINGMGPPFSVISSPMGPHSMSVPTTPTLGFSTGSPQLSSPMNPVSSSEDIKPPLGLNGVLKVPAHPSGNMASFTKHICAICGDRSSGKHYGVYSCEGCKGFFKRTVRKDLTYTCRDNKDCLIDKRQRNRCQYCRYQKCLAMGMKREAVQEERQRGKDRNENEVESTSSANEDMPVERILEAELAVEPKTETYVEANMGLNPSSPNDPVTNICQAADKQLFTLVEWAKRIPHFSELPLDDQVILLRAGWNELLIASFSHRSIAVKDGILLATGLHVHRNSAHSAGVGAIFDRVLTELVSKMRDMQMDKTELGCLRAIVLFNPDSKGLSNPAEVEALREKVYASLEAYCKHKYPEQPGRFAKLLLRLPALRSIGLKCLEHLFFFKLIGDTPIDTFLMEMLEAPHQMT
Hepatocyte nuclear factor 6 (Homo sapiens), sequence (Q9UBC0 whole entry, looked up, the tested form may be a part): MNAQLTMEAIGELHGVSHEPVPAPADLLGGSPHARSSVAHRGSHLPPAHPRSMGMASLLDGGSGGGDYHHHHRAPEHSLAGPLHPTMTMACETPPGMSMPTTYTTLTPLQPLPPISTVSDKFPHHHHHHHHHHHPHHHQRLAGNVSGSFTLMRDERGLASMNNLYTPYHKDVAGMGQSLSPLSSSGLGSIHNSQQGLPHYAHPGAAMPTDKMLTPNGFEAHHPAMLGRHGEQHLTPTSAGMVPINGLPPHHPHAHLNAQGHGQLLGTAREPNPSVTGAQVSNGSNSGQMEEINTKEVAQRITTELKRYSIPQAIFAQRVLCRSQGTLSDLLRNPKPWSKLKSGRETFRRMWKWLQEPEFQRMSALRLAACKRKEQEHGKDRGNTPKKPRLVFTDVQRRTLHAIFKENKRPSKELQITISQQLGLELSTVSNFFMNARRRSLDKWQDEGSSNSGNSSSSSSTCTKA
Cellular tumor antigen p53 (Homo sapiens), sequence (P04637 whole entry, looked up): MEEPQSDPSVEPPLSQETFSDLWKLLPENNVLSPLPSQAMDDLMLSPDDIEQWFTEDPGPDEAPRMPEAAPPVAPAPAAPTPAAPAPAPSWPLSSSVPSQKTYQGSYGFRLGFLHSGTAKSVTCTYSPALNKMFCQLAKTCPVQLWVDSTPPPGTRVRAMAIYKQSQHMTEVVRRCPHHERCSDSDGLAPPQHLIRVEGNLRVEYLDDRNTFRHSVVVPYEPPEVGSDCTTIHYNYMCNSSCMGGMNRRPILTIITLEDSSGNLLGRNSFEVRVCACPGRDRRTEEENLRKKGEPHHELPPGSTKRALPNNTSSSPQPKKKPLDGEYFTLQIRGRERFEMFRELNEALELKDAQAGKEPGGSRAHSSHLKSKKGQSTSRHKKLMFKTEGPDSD
Hepatocyte nuclear factor 4-alpha (Homo sapiens), sequence (P41235 whole entry, looked up, the tested form may be a part): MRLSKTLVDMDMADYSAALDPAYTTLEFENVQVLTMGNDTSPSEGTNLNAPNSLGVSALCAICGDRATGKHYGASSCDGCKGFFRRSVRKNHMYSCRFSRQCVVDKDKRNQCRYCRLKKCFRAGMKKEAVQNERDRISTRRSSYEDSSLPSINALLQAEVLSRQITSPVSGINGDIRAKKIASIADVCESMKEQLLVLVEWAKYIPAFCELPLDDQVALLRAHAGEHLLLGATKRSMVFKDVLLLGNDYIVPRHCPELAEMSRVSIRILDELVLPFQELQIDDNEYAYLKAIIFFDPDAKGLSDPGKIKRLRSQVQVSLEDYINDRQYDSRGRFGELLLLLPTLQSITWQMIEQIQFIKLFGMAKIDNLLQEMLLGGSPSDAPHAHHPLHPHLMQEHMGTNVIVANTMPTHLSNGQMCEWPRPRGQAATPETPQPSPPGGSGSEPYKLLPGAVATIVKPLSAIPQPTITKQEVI

In the case of `CCCCCC[C@@H](O)C/C=C\CCCCCCCC(=O)O`, the result in test [1], in [4], in [6], in [7], in test [8] and in [9] was inactive. For the same compound, the result in test [10], in test [11], in test [13], in [14], in test [15] and in [16] was inactive. Further, in [17], the result was inactive. For the same compound, the AC50 was 186 µM (active) in test [2]; 139 µM (active) in test [3]; 115 µM (active) in test [5]; 30.9 µM (active) in [12]; 68.9 µM (active) in test [14]; 36.6 µM (active) in test [15]. Moreover, the AC50 in test [17] is 73.6 µM (active).

Take `CC/C=C\CC/C=C/C(OCC)OCC`: the compound was called inactive in test [18], in test [2], in test [19], in test [4], in [5] and in test [7]. Also, the compound was classed as inactive in test [8], in test [9] and in test [20]. For the same compound, the AC50 in test [10] was 100 µM (active).

Consider `COc1cccc(OC)c1C(=O)O`, for which the result in test [1], in [2], in test [19], in test [3], in [4] and in [5] was inactive. Moreover, the call in [6], in test [7], in [8], in test [9], in [12] and in test [14] was inactive. Moreover, the outcome in test [15], in [20], in [16] and in test [17] was inactive.

For the compound `Clc1ccccn1`, the compound was called inactive in [18], in test [5], in test [6], in test [7], in test [8] and in test [9]. Also, the outcome in test [10], in test [14], in [20] and in test [16] was inactive.

For `O=S(=O)(O)c1cccc2ccccc12`, the compound was called inactive in [1], in test [2], in test [3], in test [7], in [8] and in test [11]. The call in test [13], in test [20] and in test [17] was inactive.

Take `CC/C=C/CCO`: the call in test [1], in test [2], in test [19], in test [3], in [8] and in test [12] was inactive. The compound was called inactive in test [13], in test [15], in test [20], in test [16] and in test [17].

In the case of `C=CCOC(=O)C(=C)C`, the outcome in test [18], in [2], in test [19], in test [3], in [4] and in [6] was inactive. The outcome in test [7], in test [8], in test [12], in [14], in test [15] and in [20] was inactive. Besides, the outcome in test [17] was inactive.

Consider `Cc1cc2nc3c(=O)[nH]c(=O)nc-3n(C[C@H](O)[C@H](O)[C@H](O)CO)c2cc1C`, for which the compound was classed as inactive in [18], in test [2], in [19], in [3], in [4] and in [5]. For the same compound, the call in [7], in test [8], in test [10], in [11], in test [13] and in [14] was inactive. In addition, the result in test [15], in test [16] and in test [17] was inactive.

As to `O=[N+]([O-])c1ccc(ON=Cc2cc(Br)c(O)c(Br)c2)c([N+](=O)[O-])c1`, the outcome in test [13] and in test [16] was inactive. Also, the AC50 in [14] is 79 µM (active); in test [15] it was 8.26 µM (active); in [20], 13.8 µM (active); in test [17], 75.9 µM (active).

In the case of `NCc1ccccc1`, the compound was classed as inactive in test [2], in [19], in test [3], in test [4], in [5] and in test [6]. Also, the outcome in [7], in test [9], in [12], in test [13], in [14] and in test [20] was inactive. In addition, the outcome in [17] was inactive.
